Data: the supplement of paper PMC11732987, “Enantioselective OTUD7B fragment discovery through chemoproteomics screening and high-throughput optimisation” (Communications Chemistry, 2025)

Columns and labels:
Assay in all cases: log2 ratio of Biotin-Ahx-Ub-VS probe labelling (fragment/DMSO); higher = less target engagement (more negative = stronger competition), active = hit call of the paper (q ≤ 0.05, log2 ratio ≤ -1)
Details in all cases: compound concentration: 200 uM; treatment time: 3 h
USP19 = target: T1, USP19 (UniProt O94966)
T1 sequence (whole entry): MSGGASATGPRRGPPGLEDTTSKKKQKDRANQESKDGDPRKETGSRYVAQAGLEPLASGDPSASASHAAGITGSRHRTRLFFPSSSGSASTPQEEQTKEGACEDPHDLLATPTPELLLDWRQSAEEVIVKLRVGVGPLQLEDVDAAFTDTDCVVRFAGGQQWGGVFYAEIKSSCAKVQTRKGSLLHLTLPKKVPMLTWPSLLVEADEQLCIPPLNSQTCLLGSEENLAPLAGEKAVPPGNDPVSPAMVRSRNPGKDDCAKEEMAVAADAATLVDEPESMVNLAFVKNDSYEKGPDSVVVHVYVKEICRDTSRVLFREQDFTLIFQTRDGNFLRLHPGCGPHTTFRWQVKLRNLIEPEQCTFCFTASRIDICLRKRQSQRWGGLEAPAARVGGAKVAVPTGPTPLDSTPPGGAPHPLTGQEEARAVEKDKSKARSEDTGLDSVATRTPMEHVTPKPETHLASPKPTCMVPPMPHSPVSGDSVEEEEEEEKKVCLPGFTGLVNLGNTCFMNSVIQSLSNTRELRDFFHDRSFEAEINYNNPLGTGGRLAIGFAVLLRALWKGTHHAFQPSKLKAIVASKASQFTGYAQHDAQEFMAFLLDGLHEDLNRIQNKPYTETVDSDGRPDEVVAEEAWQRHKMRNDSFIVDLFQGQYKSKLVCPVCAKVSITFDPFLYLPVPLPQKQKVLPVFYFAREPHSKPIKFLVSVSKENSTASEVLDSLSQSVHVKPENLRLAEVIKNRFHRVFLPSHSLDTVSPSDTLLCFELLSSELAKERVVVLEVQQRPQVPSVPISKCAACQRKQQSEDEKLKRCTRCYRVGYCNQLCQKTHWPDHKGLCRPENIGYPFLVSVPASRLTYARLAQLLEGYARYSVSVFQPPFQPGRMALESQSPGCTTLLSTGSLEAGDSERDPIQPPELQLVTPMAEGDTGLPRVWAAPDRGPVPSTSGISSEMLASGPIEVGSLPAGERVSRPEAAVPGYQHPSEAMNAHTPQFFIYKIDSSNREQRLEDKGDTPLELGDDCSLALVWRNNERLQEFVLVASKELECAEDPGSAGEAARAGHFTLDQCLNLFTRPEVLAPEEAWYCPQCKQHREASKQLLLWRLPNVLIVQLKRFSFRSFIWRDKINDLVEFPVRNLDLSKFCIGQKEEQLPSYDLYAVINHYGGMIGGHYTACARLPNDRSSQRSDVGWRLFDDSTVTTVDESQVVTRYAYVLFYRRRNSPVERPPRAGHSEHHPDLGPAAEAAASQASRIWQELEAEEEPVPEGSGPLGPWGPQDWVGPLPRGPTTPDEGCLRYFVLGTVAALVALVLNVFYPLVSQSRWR
Procedure, shortened: (§1)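 The table lists average log2 ratios of fragment over vehicle, from an unpaired t-test on global-median-normalised Spectronaut label-free quantities. Proteins with ≥2 unique peptides were used. Samples were HEK293T lysate (495 µg) treated in triplicate with fragment at 200 µM or vehicle for 3 h, then with Biotin-Ahx-Ub-VS (0.5 µM final) for 1 h, with labelled DUBs NeutrAvidin-enriched and run by diaPASEF LC-MS/MS.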

USP22 = target: T2, USP22 (UniProt Q9UPT9)
T2 sequence (whole entry): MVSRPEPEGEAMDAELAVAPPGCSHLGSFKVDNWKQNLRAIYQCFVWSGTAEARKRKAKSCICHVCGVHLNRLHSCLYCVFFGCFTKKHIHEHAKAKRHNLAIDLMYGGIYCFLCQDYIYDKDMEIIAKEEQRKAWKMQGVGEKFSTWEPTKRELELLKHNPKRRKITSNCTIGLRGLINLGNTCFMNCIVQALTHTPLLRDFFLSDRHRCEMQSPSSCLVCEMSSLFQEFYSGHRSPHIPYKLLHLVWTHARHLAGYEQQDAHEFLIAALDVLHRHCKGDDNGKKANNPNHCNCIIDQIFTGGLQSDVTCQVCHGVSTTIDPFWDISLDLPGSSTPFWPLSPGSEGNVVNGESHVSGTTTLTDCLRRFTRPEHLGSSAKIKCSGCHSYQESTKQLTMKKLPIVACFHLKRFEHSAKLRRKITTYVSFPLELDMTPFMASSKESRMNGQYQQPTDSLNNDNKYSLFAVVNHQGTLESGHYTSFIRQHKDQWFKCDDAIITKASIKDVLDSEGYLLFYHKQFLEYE
Procedure, shortened: as §1

USP24 = USP24 (UniProt Q9UPU5)
Chain of USP24 (Q9UPU5 whole entry): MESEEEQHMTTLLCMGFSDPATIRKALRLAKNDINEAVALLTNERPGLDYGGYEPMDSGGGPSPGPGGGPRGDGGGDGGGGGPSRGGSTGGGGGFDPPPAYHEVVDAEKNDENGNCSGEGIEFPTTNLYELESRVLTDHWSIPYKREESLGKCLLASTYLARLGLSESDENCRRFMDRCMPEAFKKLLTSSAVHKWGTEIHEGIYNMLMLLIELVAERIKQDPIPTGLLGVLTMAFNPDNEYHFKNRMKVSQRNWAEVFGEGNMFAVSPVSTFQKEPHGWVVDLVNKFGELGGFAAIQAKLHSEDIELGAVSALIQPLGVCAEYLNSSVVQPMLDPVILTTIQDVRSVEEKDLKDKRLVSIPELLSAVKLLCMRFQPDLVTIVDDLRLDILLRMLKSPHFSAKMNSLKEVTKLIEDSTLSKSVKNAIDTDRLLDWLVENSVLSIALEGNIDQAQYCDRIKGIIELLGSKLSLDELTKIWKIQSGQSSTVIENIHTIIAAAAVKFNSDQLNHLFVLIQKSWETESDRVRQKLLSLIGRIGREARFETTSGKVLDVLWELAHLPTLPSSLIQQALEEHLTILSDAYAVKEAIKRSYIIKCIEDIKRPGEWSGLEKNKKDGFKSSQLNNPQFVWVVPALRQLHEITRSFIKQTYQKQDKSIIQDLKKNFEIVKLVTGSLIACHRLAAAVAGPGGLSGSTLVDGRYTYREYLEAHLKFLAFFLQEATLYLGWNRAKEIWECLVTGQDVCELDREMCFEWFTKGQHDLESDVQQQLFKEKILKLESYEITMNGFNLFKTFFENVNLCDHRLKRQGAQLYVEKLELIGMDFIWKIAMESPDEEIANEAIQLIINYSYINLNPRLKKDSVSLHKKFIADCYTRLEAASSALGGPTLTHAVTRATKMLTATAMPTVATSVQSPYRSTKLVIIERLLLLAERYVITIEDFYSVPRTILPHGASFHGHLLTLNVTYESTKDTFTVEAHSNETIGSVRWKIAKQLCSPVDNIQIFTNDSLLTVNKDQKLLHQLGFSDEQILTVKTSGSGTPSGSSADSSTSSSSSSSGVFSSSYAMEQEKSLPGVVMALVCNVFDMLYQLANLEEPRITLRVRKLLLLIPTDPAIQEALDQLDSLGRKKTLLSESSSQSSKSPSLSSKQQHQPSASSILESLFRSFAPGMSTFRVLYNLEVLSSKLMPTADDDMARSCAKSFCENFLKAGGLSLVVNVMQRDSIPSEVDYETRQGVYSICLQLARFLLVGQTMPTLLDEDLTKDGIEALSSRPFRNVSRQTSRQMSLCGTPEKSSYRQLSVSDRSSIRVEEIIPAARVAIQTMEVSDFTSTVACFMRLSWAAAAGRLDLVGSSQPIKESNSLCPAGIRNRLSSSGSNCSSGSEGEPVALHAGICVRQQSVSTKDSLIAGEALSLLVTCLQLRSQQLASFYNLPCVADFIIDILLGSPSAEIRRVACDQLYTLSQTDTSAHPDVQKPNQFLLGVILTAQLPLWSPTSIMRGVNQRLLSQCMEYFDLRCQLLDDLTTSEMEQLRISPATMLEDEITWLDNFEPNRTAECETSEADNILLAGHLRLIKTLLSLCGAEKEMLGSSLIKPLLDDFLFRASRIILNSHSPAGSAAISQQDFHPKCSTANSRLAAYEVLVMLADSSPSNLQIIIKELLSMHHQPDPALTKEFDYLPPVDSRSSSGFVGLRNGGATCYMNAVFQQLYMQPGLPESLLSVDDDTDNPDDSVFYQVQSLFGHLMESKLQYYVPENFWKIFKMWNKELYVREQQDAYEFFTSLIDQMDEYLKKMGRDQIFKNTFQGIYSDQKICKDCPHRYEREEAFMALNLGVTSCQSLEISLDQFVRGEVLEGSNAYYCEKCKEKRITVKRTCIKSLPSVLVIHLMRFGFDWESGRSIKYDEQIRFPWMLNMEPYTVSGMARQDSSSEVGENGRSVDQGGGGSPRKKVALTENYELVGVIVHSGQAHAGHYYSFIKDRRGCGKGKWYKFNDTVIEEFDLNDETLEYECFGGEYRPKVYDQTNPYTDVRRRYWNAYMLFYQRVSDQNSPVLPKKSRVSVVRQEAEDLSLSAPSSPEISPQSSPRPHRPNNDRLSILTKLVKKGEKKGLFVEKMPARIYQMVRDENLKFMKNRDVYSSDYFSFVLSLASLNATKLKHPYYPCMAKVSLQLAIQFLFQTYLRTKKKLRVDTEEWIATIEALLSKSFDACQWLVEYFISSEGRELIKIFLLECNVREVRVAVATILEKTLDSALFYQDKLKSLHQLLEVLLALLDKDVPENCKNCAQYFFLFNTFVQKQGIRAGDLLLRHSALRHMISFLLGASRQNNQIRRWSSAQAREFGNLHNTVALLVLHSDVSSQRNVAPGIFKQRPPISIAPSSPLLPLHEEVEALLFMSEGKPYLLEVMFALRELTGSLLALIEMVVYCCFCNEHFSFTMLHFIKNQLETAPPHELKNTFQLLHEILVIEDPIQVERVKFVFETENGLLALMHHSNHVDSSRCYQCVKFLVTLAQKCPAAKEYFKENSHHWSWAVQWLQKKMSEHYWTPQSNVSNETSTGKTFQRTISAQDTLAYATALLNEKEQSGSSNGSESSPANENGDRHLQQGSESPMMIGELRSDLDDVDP
Procedure, shortened: as §1

USP25 = target: T3, USP25 (UniProt Q9UHP3)
T3 sequence (whole entry): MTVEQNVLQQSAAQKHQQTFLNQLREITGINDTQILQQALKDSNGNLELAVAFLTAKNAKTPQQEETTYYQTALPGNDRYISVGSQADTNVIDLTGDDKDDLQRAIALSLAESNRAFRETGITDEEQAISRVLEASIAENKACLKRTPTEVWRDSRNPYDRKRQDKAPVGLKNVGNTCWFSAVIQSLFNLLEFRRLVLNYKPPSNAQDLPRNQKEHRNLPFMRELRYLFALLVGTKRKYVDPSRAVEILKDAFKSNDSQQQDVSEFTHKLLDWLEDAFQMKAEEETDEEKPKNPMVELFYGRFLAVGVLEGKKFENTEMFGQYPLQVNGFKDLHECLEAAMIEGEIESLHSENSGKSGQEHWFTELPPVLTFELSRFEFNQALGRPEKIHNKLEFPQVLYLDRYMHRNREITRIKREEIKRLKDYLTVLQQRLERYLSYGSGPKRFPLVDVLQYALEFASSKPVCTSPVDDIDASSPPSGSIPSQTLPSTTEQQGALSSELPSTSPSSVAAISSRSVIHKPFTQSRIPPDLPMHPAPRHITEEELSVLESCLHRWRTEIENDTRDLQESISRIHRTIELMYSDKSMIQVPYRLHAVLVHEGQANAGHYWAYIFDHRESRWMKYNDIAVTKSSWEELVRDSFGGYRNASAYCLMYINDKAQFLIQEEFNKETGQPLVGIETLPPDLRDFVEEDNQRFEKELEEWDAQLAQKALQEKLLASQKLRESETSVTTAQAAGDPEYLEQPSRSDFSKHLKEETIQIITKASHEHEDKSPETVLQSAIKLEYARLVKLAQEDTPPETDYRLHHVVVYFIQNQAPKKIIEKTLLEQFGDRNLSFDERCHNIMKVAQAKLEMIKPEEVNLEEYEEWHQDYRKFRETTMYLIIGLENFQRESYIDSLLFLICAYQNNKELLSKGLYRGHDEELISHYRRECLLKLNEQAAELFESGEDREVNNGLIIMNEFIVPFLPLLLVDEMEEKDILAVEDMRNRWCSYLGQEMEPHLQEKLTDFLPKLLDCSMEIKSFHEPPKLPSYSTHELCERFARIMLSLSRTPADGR
Procedure, shortened: as §1

USP28 = target: T4, USP28 (UniProt Q96RU2)
T4 sequence (whole entry): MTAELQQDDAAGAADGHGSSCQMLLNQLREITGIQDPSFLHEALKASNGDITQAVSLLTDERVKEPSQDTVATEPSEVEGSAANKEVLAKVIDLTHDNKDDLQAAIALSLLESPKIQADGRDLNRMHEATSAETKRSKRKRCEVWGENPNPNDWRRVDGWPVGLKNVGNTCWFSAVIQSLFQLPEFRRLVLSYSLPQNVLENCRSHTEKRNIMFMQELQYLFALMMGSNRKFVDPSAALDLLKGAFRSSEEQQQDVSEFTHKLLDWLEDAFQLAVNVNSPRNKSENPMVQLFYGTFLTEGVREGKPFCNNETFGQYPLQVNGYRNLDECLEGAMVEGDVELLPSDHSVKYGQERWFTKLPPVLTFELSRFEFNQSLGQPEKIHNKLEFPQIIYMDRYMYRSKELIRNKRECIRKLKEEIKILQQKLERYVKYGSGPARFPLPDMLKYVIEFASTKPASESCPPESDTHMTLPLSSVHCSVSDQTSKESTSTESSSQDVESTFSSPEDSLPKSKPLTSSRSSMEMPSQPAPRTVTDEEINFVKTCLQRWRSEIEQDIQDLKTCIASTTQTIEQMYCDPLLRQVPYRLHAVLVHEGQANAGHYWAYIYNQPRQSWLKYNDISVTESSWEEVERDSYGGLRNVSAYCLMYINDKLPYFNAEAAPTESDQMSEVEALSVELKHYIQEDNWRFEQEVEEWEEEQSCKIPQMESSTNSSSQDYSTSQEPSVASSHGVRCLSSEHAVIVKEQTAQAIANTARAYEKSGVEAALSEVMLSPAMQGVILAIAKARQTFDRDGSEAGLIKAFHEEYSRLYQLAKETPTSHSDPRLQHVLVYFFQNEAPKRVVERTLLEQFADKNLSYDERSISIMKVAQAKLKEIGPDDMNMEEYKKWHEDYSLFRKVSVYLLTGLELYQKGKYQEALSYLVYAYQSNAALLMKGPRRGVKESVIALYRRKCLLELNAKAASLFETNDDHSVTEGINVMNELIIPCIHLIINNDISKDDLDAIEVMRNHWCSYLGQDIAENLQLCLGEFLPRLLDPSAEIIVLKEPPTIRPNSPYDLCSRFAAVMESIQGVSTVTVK
Procedure, shortened: as §1

Measured: log2 ratio of Biotin-Ahx-Ub-VS probe labelling

O=C(CCl)N1CCc2ccccc2C(O)C1 (stereo not given)
inactive: USP19 -0.315 | USP22 -0.345 | USP24 -0.483 | USP25 -0.343 | USP28 -0.698
